Reference: PubChem BioAssay (NCATS)
Inconclusive results are not listed. Activity calls are given as the source filed them. Unless noted, the call rests on the fitted dose curve; in most records, active means well fitted curve in the direction sought with a large enough effect; inconclusive means small, poorly fitted or top-dose-only effect, or another doubt; inactive means no such curve, though single readings can be large; an effect the other way counts as inactive or inconclusive.

Legend:
[1] = biological target: Glucocorticoid receptor (Homo sapiens) (UniProt P04150); assay: qHTS assay for small molecule agonists of glucocorticoid receptor signaling (AID 588532; active means well fitted curve in the direction sought with a large enough effect in the signal ratio, with a control signal flat; the % refers to the signal ratio;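 further: 100% = dexamethasone at 0.1 µM and 0% = DMSO only wells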); details: HeLa MMTV-bla, beta-lactamase ratio, agonist, 18 h; stronger effect = higher value; percent of dexamethasone control, DMSO zero
Outline: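 MMTV-bla HeLa, beta-lactamase reporter; medium with 1% charcoal/dextran-stripped FBS; cpds up to 92 uM, 18 h, 37 C; CCF4 readout 460/530 nm; Hill fit → EC50, efficacy vs 0.1 uM dexamethasone = 100%.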

[2] = biological target: Peroxisome proliferator-activated receptor gamma (Homo sapiens) (UniProt P37231); assay: qHTS assay for small molecule agonists of peroxisome proliferator-activated receptor gamma signaling (AID 588536; active means well fitted curve in the direction sought with a large enough effect in the signal ratio, with a control signal flat, not every such curve was filed as active; the % refers to the signal ratio;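 further: 0% = DMSO basal wells and 100% = rosiglitazone at 2 µM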); details: HEK293 PPARg-UAS-bla, beta-lactamase ratio, 16 h, percent of rosiglitazone response, DMSO as zero; series mostly up to 76.7 µM
Outline: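 Ratiometric blue/green fluorescence (405 nm excitation; 460 and 530 nm emission) from CCF4-loaded HEK293 reporter cells serves as signal. Exposure to test compounds lasts 16 h at 37 C in medium containing 1% charcoal/dextran-treated serum.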

[3] = biological target: Peroxisome proliferator-activated receptor gamma (Homo sapiens) (UniProt P37231); assay: qHTS assay for small molecule antagonists of peroxisome proliferator-activated receptor gamma signaling (AID 588537; active means well fitted inhibition curve with a large enough effect in the signal ratio, with a control signal flat, not every such curve was filed as active; the % refers to the signal ratio;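 further: reporter cells co-stimulated with 50 nM rosiglitazone agonist during compound treatment; % of control where 0% means no effect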); details: HEK293 PPARg-UAS-bla, beta-lactamase ratio, antagonist mode; series mostly up to 76.8 µM
Outline: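 PPAR-gamma-UAS-bla HEK293 cells (3000/well, 1% charcoal/dextran-stripped FBS) were preincubated 6-6.5 h at 37 C, given titrated compounds, then stimulated with 50 nM rosiglitazone for 16 h. Beta-lactamase activity was read with CCF4 dye; IC50 came from Hill fits.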

[4] = biological target: Vitamin D3 receptor (Homo sapiens) (UniProt P11473); assay: qHTS assay for small molecule antagonists of vitamin D receptor signaling (AID 588541; calls by dose curve; further: potency means the concentration at half of the fitted maximal effect); details: HEK293T VDR-UAS-bla, beta-lactamase ratio, antagonist mode; series mostly up to 76.7 µM
Outline: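 VDR-UAS-bla HEK293T cells (2000/well, 2% charcoal-stripped FBS) were treated with titrated compounds plus 1-alpha,25-dihydroxyvitamin D3 (50 nM or 3 nM final) for 16 h at 37 C. CCF4 beta-lactamase fluorescence was read; Hill fits gave IC50.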

[5] = biological target: Vitamin D3 receptor (Homo sapiens) (UniProt P11473); assay: qHTS assay for small molecule agonists of vitamin D receptor signaling (AID 588543; calls by dose curve;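 further: 0% = DMSO basal and 100% = reference agonist control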); details: HEK293T VDR-UAS-bla, beta-lactamase ratio, 16 h; series mostly up to 76.8 µM
Outline: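 qHTS in agonist mode: compound titrations stimulate a VDR-driven β-lactamase reporter in HEK293T cells over 16 h at 37 °C. Response normalized to 50 nM 1α,25-dihydroxyvitamin D3 = 100%, DMSO = 0%; Hill fitting gives EC50 and maximal response.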

[6] = qHTS assay for small molecule agonists of retinoid X receptor alpha signaling (AID 588544; calls by dose curve;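 on activation: 0% = DMSO basal wells and 100% = reference agonist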); details: HEK293T RXRa-UAS-bla, beta-lactamase reporter, 18 h; 530 nm emission
[7] = biological target: Retinoic acid receptor RXR-alpha (Homo sapiens) (UniProt P19793); assay: as above; details: HEK293T RXRa-UAS-bla, beta-lactamase reporter, 18 h; series mostly up to 76.7 µM
[8] = biological target: Thyroid hormone receptor beta (Homo sapiens) (UniProt P10828); assay: qHTS assay for small molecule agonists of thyroid hormone receptor beta signaling (AID 588545; calls by dose curve;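 further: 0% = DMSO only and 100% = 10 nM T3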); details: TR-UAS-bla GripTite HEK 293, beta-lactamase ratio, agonist mode, 18 h; series mostly up to 76.7 µM
Outline: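 Efficacy and EC50 values derive from Hill fits of qHTS titration data, normalized to 10 nM T3 and DMSO-only wells. HEK 293 reporter cells were stimulated for 18 hrs at 37 C, with beta-lactamase activity measured by CCF4 fluorescence.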

[9] = qHTS assay for small molecule antagonists of retinoid X receptor alpha signaling (AID 588546; active means well fitted inhibition curve with a large enough effect in the signal ratio, with a control signal flat, not every such curve was filed as active; the % refers to the signal ratio;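 further: cells stimulated with 9-cis-retinoic acid as agonist; on the % scale 0 is the no-effect control and ±100 the full control effect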); details: HEK293T RXRa-UAS-bla, beta-lactamase ratio, antagonist mode; measured here: W530 green channel, cytotoxicity proxy
Outline: (§1)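 Beta-lactamase reporter inhibition, read as CCF4 fluorescence ratio (ex 405, em 460/530 nm) after 2 h at RT. HEK293T UAS-bla cells, 2500/well, were stimulated with 9-cis-RA at 500 or 100 nM final alongside test compound for 18 h at 37 C.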

[10] = biological target: Retinoic acid receptor RXR-alpha (Homo sapiens) (UniProt P19793); assay: as above; details: HEK293T RXRa-UAS-bla, beta-lactamase ratio, antagonist mode
Outline: as §1

[11] = qHTS assay for small molecule activators of the p53 signaling pathway (AID 651743; active means well fitted activation curve with a large enough effect in the signal ratio, not every such curve was filed as active; the % refers to the signal ratio; further: % of control where 0% means no effect); details: HCT-116 p53RE-bla, beta-lactamase FRET ratio, 16 h; activation: stronger effect = higher value
Outline: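 p53RE-bla HCT-116 cells with a stably integrated beta-lactamase reporter under p53 response elements were plated, rested 5 hours at 37 C/5% CO2, then exposed to compounds in DMSO for 16 hours at 37 C. LiveBLAzer B/G FRET substrate was read after 2 hours at room temperature.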

[12] = qHTS assay for environmental chemicals that activate the Aryl hydrocarbon Receptor (AhR) signaling pathway (AID 651777); details: 1A2-DRE human hepatoma cells, luciferase, 24 h; activation: stronger effect = higher value; further: % of control where 0% means no effect; nearly all actives have a fitted effect of over 15% in size
Outline: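 Reporter gene assay: hepatoma cells with DRE/CYP1A2-luciferase, 24 hr compound incubation at 37 C, 5% CO2, luminescence after One-Glo (30 min, RT).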

[13] = biological target: Peroxisome proliferator-activated receptor alpha (Homo sapiens) (UniProt Q07869); assay: qHTS assay for small molecule agonists of the peroxisome proliferator-activated receptor alpha (PPARalpha) signaling pathway (AID 651778); details: PathHunter PPARalpha complementation, chemiluminescence, 6 h; max response: stronger effect = higher value; further: potency means the concentration at half of the fitted maximal effect; on max response: % of control where 0% means no effect
Outline: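 Cells plated at 2,000/well and held overnight at 37 C, 5% CO2, then compound added by pin tool for 6 hr; after PathHunter detection reagent and 60 min at room temperature, chemiluminescence from enzyme complementation was read.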

[14] = qHTS assay for small molecule agonists of the antioxidant response element (ARE) signaling pathway measured by Nrf2-dependant transcriptional activity (AID 720636; active means well fitted curve in the direction sought with a large enough effect in the repeat runs; an effect the other way counts as inactive or inconclusive;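 further: HepG2 cells with an ARE-driven luciferase reporter; % of control where 0% means no effect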); details: ARE-luc HepG2, Nrf2 luciferase reporter, 16 h; series mostly up to 92.4 µM
Outline: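 Nrf2-dependent transcription is measured in ARE-luc HepG2 cells: compound is applied for 16 hr at 37 C after a 6 hr attachment period, and luciferase activity is quantified by luminescence using ONE-Glo.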

[15] = qHTS assay for cell viability of HEK293 cells (AID 743288); details: ATP luminescence (CellTiter-Glo), 18 h; max response: stronger effect = lower value; further: nearly all actives have a fitted effect of over 50% in size; further: potency means the concentration at half of the fitted maximal effect; on max response: on the % scale 0 is the no-effect control and ±100 the full control effect
Outline: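 The Tox21 protocol used parental HEK293 cells treated for 18 h at 37 C with compounds delivered by pintool; ATP-coupled luminescence after 30 min at room temperature gave viability.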

[16] = qHTS assay for cell viability of the p53RE-bla HCT-116 cell line (AID 743292); details: p53RE-bla HCT-116 viability, ATP luminescence, 16 h; series mostly up to 95 µM; further: on the % scale 0 is the no-effect control and ±100 the full control effect; nearly all actives have a fitted effect of over 55% in size
Outline: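 ATP-based luminescence, 16 h compound exposure at 37 C, p53RE-bla HCT-116 cells at 4,000/well.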

[17] = qHTS assay for small molecule agonists of the antioxidant response element (ARE) signaling pathway measured by Nrf2-dependant transcriptional activity - cell viability counter screen (AID 720653; active means well fitted curve in the direction sought with a large enough effect in the repeat runs; an effect the other way counts as inactive or inconclusive; further: on the % scale 0 is the no-effect control and ±100 the full control effect); details: ARE-bla HepG2 viability, CellTiter-Glo ATP luminescence, 16 h; max response: stronger effect = lower value
Outline: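 ARE-bla HepG2 cells (2,000/well) rested 5 hrs at 37C/5% CO2, then exposed to compounds in DMSO for 16 hrs. Viability was read in the same wells as intracellular ATP by luminescence, 30 min at room temperature after reagent addition.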

[18] = qHTS assay for small molecule activators of the human pregnane X receptor (PXR) signaling pathway (AID 720659; call rule not given here; further: 0% is about no effect); details: DPX-2 HepG2 CYP3A4-luciferase, 24 h; series mostly up to 92.3 µM
[19] = qHTS assay for small molecule antagonists of peroxisome proliferator-activated receptor delta signaling (AID 588535); details: HEK293T PPARd-UAS-bla, beta-lactamase FRET ratio, 18 h; 460 nm channel;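 further: cells co-treated with a PPAR-delta agonist as stimulator during compound exposure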
Outline: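 GeneBLAzer PPAR-delta-UAS-bla HEK293T cells in medium with 2% charcoal/dextran FBS were preincubated 5 hrs at 37 C, then given compounds, incubated 18 hrs at 37 C, and read by CCF4 beta-lactamase fluorescence; IC50 from Hill fits.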

[20] = biological target: Nuclear receptor subfamily 1 group I member 2 (Rattus norvegicus) (UniProt Q9R1A7); assay: qHTS assay for small molecule activators of the rat pregnane X receptor (rPXR) signaling pathway (AID 651751; call rule not given here; further: 0% is about no effect); details: rPXR reporter cells, luciferase (One-Glo), 24 h
Nuclear receptor subfamily 1 group I member 2 (Rattus norvegicus), sequence (Q9R1A7 whole entry, looked up): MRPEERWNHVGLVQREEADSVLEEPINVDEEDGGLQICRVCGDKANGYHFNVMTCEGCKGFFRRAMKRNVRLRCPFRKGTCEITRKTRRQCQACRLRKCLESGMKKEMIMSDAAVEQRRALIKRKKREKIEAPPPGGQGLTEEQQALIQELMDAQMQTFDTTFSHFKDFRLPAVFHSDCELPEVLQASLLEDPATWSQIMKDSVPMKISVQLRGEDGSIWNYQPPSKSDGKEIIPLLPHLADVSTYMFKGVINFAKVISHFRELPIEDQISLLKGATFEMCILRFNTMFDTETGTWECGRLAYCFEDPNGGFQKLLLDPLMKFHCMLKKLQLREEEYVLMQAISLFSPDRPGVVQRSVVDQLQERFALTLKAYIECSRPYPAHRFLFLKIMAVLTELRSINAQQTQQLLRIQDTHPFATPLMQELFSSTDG

Peroxisome proliferator-activated receptor gamma (Homo sapiens), sequence (P37231 whole entry, looked up): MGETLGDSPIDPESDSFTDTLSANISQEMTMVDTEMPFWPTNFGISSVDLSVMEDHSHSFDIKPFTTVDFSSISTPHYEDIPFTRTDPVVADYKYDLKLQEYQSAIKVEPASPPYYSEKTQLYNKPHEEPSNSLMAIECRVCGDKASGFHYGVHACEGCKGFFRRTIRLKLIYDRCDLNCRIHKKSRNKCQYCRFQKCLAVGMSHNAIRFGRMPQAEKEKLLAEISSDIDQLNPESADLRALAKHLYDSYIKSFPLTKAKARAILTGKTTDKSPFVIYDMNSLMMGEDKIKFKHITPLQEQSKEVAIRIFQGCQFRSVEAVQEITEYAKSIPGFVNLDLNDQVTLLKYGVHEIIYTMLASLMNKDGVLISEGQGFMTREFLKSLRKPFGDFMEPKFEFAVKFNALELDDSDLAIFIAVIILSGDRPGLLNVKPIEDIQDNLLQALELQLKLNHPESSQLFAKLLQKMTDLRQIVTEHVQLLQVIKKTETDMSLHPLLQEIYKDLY
Thyroid hormone receptor beta (Homo sapiens), sequence (P10828 whole entry, looked up): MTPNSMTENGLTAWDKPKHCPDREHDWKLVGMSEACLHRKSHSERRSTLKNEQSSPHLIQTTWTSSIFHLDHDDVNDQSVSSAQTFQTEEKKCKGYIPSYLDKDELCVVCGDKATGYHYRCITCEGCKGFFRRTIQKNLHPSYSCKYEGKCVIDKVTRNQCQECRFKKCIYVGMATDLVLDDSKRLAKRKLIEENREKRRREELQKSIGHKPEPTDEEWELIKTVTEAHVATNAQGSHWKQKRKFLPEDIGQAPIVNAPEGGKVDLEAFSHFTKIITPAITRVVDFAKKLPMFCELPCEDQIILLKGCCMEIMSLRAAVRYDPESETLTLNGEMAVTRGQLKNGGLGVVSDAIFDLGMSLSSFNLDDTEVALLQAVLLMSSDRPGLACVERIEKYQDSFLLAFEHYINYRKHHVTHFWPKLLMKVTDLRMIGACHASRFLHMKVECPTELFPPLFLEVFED
Vitamin D3 receptor (Homo sapiens), sequence (P11473 whole entry, looked up): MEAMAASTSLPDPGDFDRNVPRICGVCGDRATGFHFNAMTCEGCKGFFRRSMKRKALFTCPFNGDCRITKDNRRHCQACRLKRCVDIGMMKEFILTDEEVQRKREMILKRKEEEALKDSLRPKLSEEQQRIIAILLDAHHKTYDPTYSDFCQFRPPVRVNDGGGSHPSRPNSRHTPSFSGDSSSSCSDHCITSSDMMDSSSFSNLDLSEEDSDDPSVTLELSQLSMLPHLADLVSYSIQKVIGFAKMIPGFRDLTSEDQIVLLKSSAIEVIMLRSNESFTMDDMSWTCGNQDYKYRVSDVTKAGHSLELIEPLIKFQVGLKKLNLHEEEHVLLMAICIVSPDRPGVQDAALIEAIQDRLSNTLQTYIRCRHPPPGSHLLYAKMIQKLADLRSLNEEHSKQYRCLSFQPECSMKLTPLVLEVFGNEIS
Glucocorticoid receptor (Homo sapiens), sequence (P04150 whole entry, looked up): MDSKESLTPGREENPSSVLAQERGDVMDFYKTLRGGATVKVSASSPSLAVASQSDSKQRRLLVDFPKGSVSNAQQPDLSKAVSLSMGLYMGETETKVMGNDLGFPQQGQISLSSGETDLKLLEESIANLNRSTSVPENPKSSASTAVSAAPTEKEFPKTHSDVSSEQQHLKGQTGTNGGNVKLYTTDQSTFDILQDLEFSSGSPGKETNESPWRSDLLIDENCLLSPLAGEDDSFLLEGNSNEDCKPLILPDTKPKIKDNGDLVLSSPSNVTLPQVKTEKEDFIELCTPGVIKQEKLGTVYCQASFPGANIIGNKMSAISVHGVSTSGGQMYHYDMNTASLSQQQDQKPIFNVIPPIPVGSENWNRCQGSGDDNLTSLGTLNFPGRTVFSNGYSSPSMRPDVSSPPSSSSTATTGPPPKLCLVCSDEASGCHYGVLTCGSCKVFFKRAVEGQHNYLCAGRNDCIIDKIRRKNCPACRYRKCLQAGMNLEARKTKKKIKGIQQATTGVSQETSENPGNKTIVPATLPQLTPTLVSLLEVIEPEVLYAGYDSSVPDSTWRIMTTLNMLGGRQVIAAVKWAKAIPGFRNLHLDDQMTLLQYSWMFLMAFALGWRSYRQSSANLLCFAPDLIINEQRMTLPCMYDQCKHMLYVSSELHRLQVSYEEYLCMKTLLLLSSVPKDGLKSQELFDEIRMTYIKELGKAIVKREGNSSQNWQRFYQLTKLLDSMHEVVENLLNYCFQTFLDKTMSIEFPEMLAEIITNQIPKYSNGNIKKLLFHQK
Peroxisome proliferator-activated receptor alpha (Homo sapiens), sequence (Q07869 whole entry, looked up): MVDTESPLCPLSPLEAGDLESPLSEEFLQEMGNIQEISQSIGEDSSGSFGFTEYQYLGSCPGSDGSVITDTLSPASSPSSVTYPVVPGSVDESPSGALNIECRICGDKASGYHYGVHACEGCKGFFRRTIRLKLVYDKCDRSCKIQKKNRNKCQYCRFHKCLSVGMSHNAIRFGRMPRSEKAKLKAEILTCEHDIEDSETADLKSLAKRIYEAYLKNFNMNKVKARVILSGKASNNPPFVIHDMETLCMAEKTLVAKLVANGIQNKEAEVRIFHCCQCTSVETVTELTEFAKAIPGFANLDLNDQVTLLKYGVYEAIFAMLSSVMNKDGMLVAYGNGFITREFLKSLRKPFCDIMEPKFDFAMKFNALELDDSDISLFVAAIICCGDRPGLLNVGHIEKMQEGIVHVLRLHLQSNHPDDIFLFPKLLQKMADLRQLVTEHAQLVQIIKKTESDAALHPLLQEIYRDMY
Retinoic acid receptor RXR-alpha (Homo sapiens), sequence (P19793 whole entry, looked up): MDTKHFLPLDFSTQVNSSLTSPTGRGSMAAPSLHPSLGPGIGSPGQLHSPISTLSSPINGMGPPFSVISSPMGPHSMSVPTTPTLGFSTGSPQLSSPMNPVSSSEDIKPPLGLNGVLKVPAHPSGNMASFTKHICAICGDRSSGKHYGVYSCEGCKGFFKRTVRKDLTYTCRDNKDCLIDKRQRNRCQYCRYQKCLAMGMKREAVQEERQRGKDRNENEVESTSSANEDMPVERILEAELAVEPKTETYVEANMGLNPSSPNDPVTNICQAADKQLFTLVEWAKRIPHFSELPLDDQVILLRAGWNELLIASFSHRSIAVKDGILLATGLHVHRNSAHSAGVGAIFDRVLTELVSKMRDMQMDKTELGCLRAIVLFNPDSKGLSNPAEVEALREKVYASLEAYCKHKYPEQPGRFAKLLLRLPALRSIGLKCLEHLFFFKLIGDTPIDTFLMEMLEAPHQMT

CC(C)CC(C)(O)C#CC(C)(O)CC(C)C (centres undefined)
10.7%: max response [6]
inactive: activation [1] 4.46% | outcome [2] | Potency [3] | Potency [4] | outcome [5] | Potency [7] | Potency [8] | max response [10] -21.9% | activation [11] 1.9% | activation [12] 0.133% | max response [13] -1.54% | Potency [14] | max response [15] -6.63% | Potency [16]
-0.0198%: max response [9]

C[C@]12CC[C@@H]3c4ccc(O)cc4CC[C@H]3[C@@H]1CC[C@H]2O
inactive: activation [1] -4.59% | outcome [2] | Potency [4] | outcome [5] | Potency [8] | activation [11] 23.4% | activation [12] 0.328% | max response [13] -0.0791% | Potency [14] | max response [17] -10.8% | max response [15] -24% | Potency [16]

C=CC(=O)OCCOCC(CC)(COCCOC(=O)C=C)COCCOC(=O)C=C
active: Potency [4] 28.2 µM | Potency [15] 39.8 µM
inactive: activation [1] -19.8% | outcome [5] | activation [11] 14.9% | activation [12] 5.29% | max response [13] -0.796% | max response [17] -10.9% | outcome [18]

O=[N+]([O-])c1ccc(O)cc1C(F)(F)F
inactive: activation [1] -7.74% | Potency [3] | Potency [4] | outcome [5] | Potency [8] | activation [12] 14.2% | max response [13] -8.59% | Potency [14] | Potency [16] | outcome [18]
6.72%: max response [9]
-4.35%: max response [19]

Clc1nc(Cl)c(Cl)c(Cl)c1Cl
31.1%: max response [19]
inactive: outcome [2] | Potency [3] | Potency [4] | outcome [5] | Potency [7] | Potency [8] | max response [10] -25.7% | activation [12] -0.0238% | max response [13] -3.38% | Potency [14] | max response [17] -5.53% | max response [15] -14.3% | Potency [16] | max response [20] -3.08% | outcome [18]
-0.304%: max response [9]
-3.68%: max response [6]

CCCCCCC(O)CCCCCCCCCCC(=O)OC (centres undefined)
inactive: activation [1] -20.2% | Potency [4] | outcome [5] | Potency [7] | Potency [8] | activation [11] 0.349% | Potency [14] | max response [17] 9.9% | max response [15] -0.436% | max response [20] -2.07% | outcome [18]
18.1%: max response [19]
-11.4%: max response [6]
active: Potency [13] 20 µM

CCNc1nc(NC(C)CC)nc(OC)n1 (centres undefined)
-8.46%: max response [9]
-13.5%: max response [6]
inactive: activation [1] -21% | outcome [2] | Potency [3] | Potency [4] | outcome [5] | Potency [7] | Potency [8] | max response [10] 7.45% | activation [11] -1.96% | activation [12] 2.63% | max response [13] 5.06% | Potency [14] | max response [17] 16.1% | max response [15] -2.08% | Potency [16] | max response [20] 1.4% | outcome [18]

CCCCCCCCCCCCN
-18.4%: max response [19]
-2.37%: max response [9]
7.66%: max response [6]
inactive: activation [1] -4.12% | outcome [2] | Potency [3] | Potency [7] | Potency [8] | max response [10] 5.24% | activation [12] -1.22% | max response [13] -0.939% | Potency [14] | max response [17] -1.6% | max response [15] -1.85% | max response [20] 0.146% | outcome [18]

CCOC(=O)C(C)Oc1ccc(Oc2nc3ccc(Cl)cc3o2)cc1 (centres undefined)
inactive: activation [1] 19.6% | Potency [3] | outcome [5] | Potency [7] | activation [11] -9.4% | activation [12] 0.871% | max response [13] 26% | max response [17] 6.64% | max response [15] 2.68% | max response [20] -9.57% | outcome [18]
11.3%: max response [6]
-2.48%: max response [19]
